# Results from PubChem BioAssay (EPA / NIEHS).
# Values joined by “and” are separate entries in the source; they are usually repeats but may differ in a detail not shown here. Equal entries are not always repeated. Records with an inconclusive call do not appear. Where a structure was tested more than once in an assay, its records may differ in their call. Active and inactive are the calls of the source. How the source made its calls: active means hit-call score of the fitted dose curve at least 0.9, where 1 is the maximum; inconclusive means response in the unintended direction; inactive means score below 0.9.
# Assay: Tanguay_ZF_120hpf_ActivityScore_legacy: (Legacy) Oregon State University Tanguay Lab 120 Hour Post-fertilization zebrafish Assay Score for Activity (AID 2283742);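 on AC50: dechorionated Tropical 5D wild-type zebrafish embryos held singly per well; static exposure from 6 hpf until 120 hpf at 28 °C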
# Summary of the method: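 In this whole-embryo screen, dechorionated zebrafish were exposed from 6 hpf until 120 hpf at 28C under a 0.64% DMSO vehicle. Developmental malformations and death were recorded by brightfield microscopy as binary endpoints.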
SMILES,AC50,outcome
Cc1nn(C)c(Oc2ccccc2)c1C=NOCc1ccc(C(=O)OC(C)(C)C)cc1,2.45 µM (active),
CCCCCOC(=O)COc1cc(N2C(=O)C3=C(CCCC3)C2=O)c(F)cc1Cl,,inactive
CC(C)(c1ccc(O)cc1)c1ccc(O)cc1,45 µM (active) and 33.6 µM (active) and 35.6 µM (active),
S=C(S)NCCNC(=S)S.[Mn+2].[S-]C([S-])=NCCN=C([S-])[S-].[Zn+2],0.00112 µM (active),inactive
CCNc1nc(N)nc(Cl)n1,,inactive
COC(=O)c1ccc(I)cc1S(=O)(=O)NC(=O)Nc1nc(C)nc(OC)n1,,inactive
CCSC(=O)N(CC(C)C)CC(C)C,,inactive
CCCCOC(=O)C(C)Oc1ccc(Oc2ccc(C(F)(F)F)cn2)cc1 (configuration not stated),,inactive
CSC(=O)c1cccc2nnsc12,,inactive
COC(=O)CSc1cc(N=c2sc(=O)n3n2CCCC3)c(F)cc1Cl,,inactive
Oc1ccc(C(c2ccc(O)cc2)C(Cl)(Cl)Cl)cc1,30.8 µM (active),
COC(=O)c1ccccc1C(=O)O,,inactive
N[C@@H](Cc1cc(I)c(Oc2ccc(O)c(I)c2)c(I)c1)C(=O)O,0.287 µM (active),
O=C(Nc1ccc([N+](=O)[O-])cc1Cl)c1cc(Cl)ccc1O,,inactive
CCN(Cc1c(F)cccc1Cl)c1c([N+](=O)[O-])cc(C(F)(F)F)cc1[N+](=O)[O-],,inactive
S=C([S-])NCCNC(=S)[S-].[Mn+2],,inactive
C#CCOC(=O)[C@@H](C)Oc1ccc(Oc2ncc(Cl)cc2F)cc1,,inactive
CC(C)(C)[C@@H](O)[C@@H](Cc1ccc(Cl)cc1)n1cncn1,,inactive
CCCCC(CC)COC(=O)c1ccccc1C(=O)O (configuration not stated),,inactive
CC(C)CCCCCCc1ccc(O)cc1,,inactive
CN(C)C(=O)Nc1ccc(Cl)c(Cl)c1,,inactive
N#CSCSc1nc2ccccc2s1,0.11 µM (active),
O=C(O)C1(C(=O)Nc2ccc(Cl)cc2Cl)CC1,19.6 µM (active),
C[C@]12C[C@H](O)[C@H]3[C@@H](CCC4=CC(=O)CC[C@@]43C)[C@@H]1CC[C@@H]2C(=O)CO,,inactive
C=CCOC(Cn1ccnc1)c1ccc(Cl)cc1Cl (configuration not stated),11.7 µM (active),
CCCCOC(=O)[C@@H](C)Oc1ccc(Oc2ccc(C(F)(F)F)cn2)cc1,,inactive

# Assay: ArunA_CellTiter_hNC: Viability Assessment in the ArunA Biomedical's Oris Neural Crest (hNC) Cell Migration Assay (AID 2283752)
# Summary of the method: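 After a 72 h chemical exposure, viability of hNC cells is read with CellTiter Aqueous One and fitted as signal loss relative to DMSO. Cells were seeded at 60,000/well on Matrigel and cultured 16 h at 37 C beforehand.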
SMILES,outcome,AC50
CC(C)(c1ccc(O)cc1)c1ccc(O)cc1,inactive,
S=C(S)NCCNC(=S)S.[Mn+2].[S-]C([S-])=NCCN=C([S-])[S-].[Zn+2],,9.92 µM (active)
N[C@@H](Cc1cc(I)c(Oc2ccc(O)c(I)c2)c(I)c1)C(=O)O,,33 µM (active)
CC(C)CCCCCCc1ccc(O)cc1,,5.59 µM (active)

# Assay: ArunA_CellTiter_hNP: Viability Assessment in the ArunA Biomedical's Oris Neural Crest (hNC) Cell Migration Assay (AID 2283753)
# Summary of the method: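 Viability read with CellTiter 96 Aqueous One after 72 h chemical exposure of human hNP1 neuroprogenitors, which were plated on Matrigel in LIF/bFGF medium 16 h beforehand. Endpoint fitted in positive direction relative to DMSO.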
SMILES,outcome,AC50
CC(C)(c1ccc(O)cc1)c1ccc(O)cc1,inactive,
S=C(S)NCCNC(=S)S.[Mn+2].[S-]C([S-])=NCCN=C([S-])[S-].[Zn+2],,83.4 µM (active)
N[C@@H](Cc1cc(I)c(Oc2ccc(O)c(I)c2)c(I)c1)C(=O)O,inactive,
CC(C)CCCCCCc1ccc(O)cc1,,9.76 µM (active)

# Assay: ArunA_Migration_hNC: ArunA Biomedical's Oris Neural Crest (hNC) Cell Migration Assay (AID 2283755)
# Summary of the method: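 Calcein-AM fluorescence (ex494 nm/em 517 nm) in the stopper-defined detection zone quantifies migration of hNC cells after 72 h chemical exposure; 60,000 cells/well plated on Matrigel with LIF and bFGF, 16 h pre-incubation. DMSO baseline.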
SMILES,outcome,AC50
CC(C)(c1ccc(O)cc1)c1ccc(O)cc1,inactive,
S=C(S)NCCNC(=S)S.[Mn+2].[S-]C([S-])=NCCN=C([S-])[S-].[Zn+2],,50 µM (active)
N[C@@H](Cc1cc(I)c(Oc2ccc(O)c(I)c2)c(I)c1)C(=O)O,,56.2 µM (active)
CC(C)CCCCCCc1ccc(O)cc1,,4.41 µM (active)

# Assay: ArunA_NOG_NucleusCount: ArunA Biomedical's Neurite Outgrowth (NOG) Assay for Nucleus Count (AID 2283756)
# Experimental: ArunA_NOG (Neurite Outgrowth) is a cell-based, image-based assay that uses human H9-derived embryonic differentiated neurons (hNN). Measurements were taken 48 hours after chemical dosing in a 96-well plate.ArunA_NOG_NucleusCount is an assay component measured from the ArunA_NOG assay. It is designed to make measurements of viability related to the number of neurons, using a form of viability reporter, as detected with fluorescence intensity signals by HCS Fluorescent Imaging technology. Data from the assay component ArunA_NOG_NucleusCount was analyzed at the endpoint, ArunA_NOG_NucleusCount, in the positive analysis fitting direction relative to DMSO as the negative control and baseline of activity. Using a type of viability reporter, loss-of-signal activity can be used to understand viability. To generalize the intended target to other relatable targets, this assay endpoint is annotated to the neurodevelopment intended target family, where the subfamily is neurite outgrowth.
# Chemical treatment: Differentiated hNN cells were seeded and immediately exposed to test medium for 48 h. Following chemical exposure, cell bodies were stained with Hoechst 33,258 to quantitate viable neuron count and neurites were labeled with bIII-tubulin/DyLight1 488. High content imaging assessed the neurite outgrowth endpoints: neurite total length per neuron (um), neurite count per neuron, and branch points per neurite using the methods described in (Harrill et al 2010). […] Plates were then loaded into a Cellomics ArrayScan VTI HCS reader high-content imaging system (ThermoFisher Scientific, Waltham, MA) for automated image acquisition and morphometric analyses. […] Fixed integration times for image acquisition in each channel were determined by manual sampling of control-treated wells across multiple plates. […] Nuclei with size and intensity values outside of the ranges determined a priori for viable cells were identified in the channel 1 image and rejected from further analyses. […] Neurites emerging from the selected cell bodies were then individually traced and measured. […]
row,SMILES,outcome
1,CC(C)(c1ccc(O)cc1)c1ccc(O)cc1,inactive
2,S=C(S)NCCNC(=S)S.[Mn+2].[S-]C([S-])=NCCN=C([S-])[S-].[Zn+2],inactive
3,N[C@@H](Cc1cc(I)c(Oc2ccc(O)c(I)c2)c(I)c1)C(=O)O,inactive
